Our source for the growth values is PubChem BioAssay (NCI).

About 83,000 compounds went through this panel and 20% of them were active in at least one assay; those are over-represented in the sample as a whole.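 Compound tested at a single concentration for 48 hours in 96-well plates; a percent growth value below 10 was scored as active.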 Values without a mark were called inactive. The source made the active and inactive calls.

This experiment deals with MOLT-4 leukemia. Kind of experiment: NCI-60 one-dose screen, 48 h (100 = growth as untreated, 0 = no growth, -100 = all killed). The note with it: 10 µM unless noted.
With `Cc1ccc(NC(=O)N[C@@H](Cc2cc(F)cc(F)c2)C(=O)NC2C(=O)N3CCC[C@H]3C(=O)N3CCCC[C@H]3C(=O)N[C@@H](C)C(=O)N3C[C@H](C)C[C@H]3C(=O)O[C@H]2C)c(F)c1` (stereo partly drawn), the growth is 40.3%. In the case of `COc1ccc(/C=C/C(=O)c2nnn(-c3ccc(C(=O)O)cc3)c2C)cc1OC` it was 97.7%. In the case of `O=C(Nc1cc(F)cc2cccnc12)c1cnc(N2CCOCC2)cn1` it was 29.7%; in that of `Oc1ccccc1-c1nnc(SCc2ccc(O)c3ncccc23)o1`, 36.3%. In the case of `COc1cc(/C=C2\SC(=O)NC2=O)ccc1OCC(=O)Nc1ccc(C(=O)/C=C/c2cc3ccccc3nc2Cl)cc1` it was 51.4%. On to `Nc1nc(-c2cccc([N+](=O)[O-])c2)c(N=Nc2ccccc2Cl)s1`, for which the growth was 68.7%. In the case of `Oc1ccc(-c2nnc(SCc3ccc(O)c4ncccc34)o2)cc1` it was 16.5%. With `C[C@H]1[C@H](C)CC[C@]2(COC(=O)c3cccnc3)CC[C@]3(C)C(=CC[C@@H]4[C@@]5(C)CCCNC(C)(C)[C@@H]5CC[C@]43C)[C@H]12` the figure was 44%; with `O=c1[nH]c2cc(Cl)ccc2n1C1CCN(c2ccc3nnc(Cl)n3n2)CC1`, 101%. In the case of `COc1ccc(N2CCN(C(=O)CSc3ccc(-c4nc5cc(C)c(C)cc5[nH]4)cn3)CC2)cc1`, the growth was 6.92% (active). In the case of `Cc1cc(F)cc(NS(=O)(=O)c2ccc(-c3cnc(C4CC4)o3)cc2)c1` it was 26.1%; in that of `Oc1ccc(CSc2nnc(-c3ccncc3)o2)c2cccnc12`, 25.7%. As for `O=C(COc1ccc(/C=C2\SC(=O)NC2=O)cc1)Nc1ccc(C(=O)/C=C/c2cc3ccccc3nc2Cl)cc1`, the growth was 42.8%. With `O=C(Nc1cccc(Cl)c1)Nc1nc2ccc([N+](=O)[O-])cc2s1` the figure was 2.36% (active). For `COc1ccc(CCN2C(=O)/C(=C/c3nc(CO)cs3)SC2=S)cc1`, the growth is 87.5%.

`C/C(=N\NC(=S)Nc1ccc(Br)cc1)c1cc2ccccc2oc1=O`: the growth was 18.1%. With `O=C1[C@H]2Cc3c([nH]c4ccccc34)[C@@H](c3ccc(Cl)cc3)N2C(=O)CN1C1CCN(Cc2c(Cl)cccc2Cl)CC1` the figure was 97.3%. In the case of `O=C1[C@H]2Cc3c([nH]c4ccccc34)[C@@H](c3c(Cl)cccc3Cl)N2C(=O)CN1C1CCN(Cc2ccccc2)CC1`, the growth was 20%.

Take `Oc1ccccc1-c1nnc(SCc2ccc(O)c3ncccc23)n1-c1ccccc1`: the growth is 18%. In the case of `CC1=C2C(=C[C@@](C)(COS(N)(=O)=O)[C@@H]2O)C(=O)[C@](C)(O)C12CC2` it was 97.3%. `CC1(COc2ccc3ncc(C#Cc4cncc(C(=O)Nc5cc(C(C)(C)C)on5)c4)n3n2)COC1`: the growth was 45.6%. In the case of `NC(=S)N/N=C(/C=C/c1cn(-c2ccccc2)nc1-c1ccc(Cl)cc1)c1cc2ccccc2oc1=O` it was 23.7%. With `O=C(/C=C1\C=CN(CCCCO)c2ccccc21)n1ccc2ccccc21` the figure was 102%; with `Cc1cc(NS(=O)(=O)c2ccc(-c3cnc(C4CC4)o3)cc2)ccc1I`, 40.8%; with `Oc1ccc(CSc2nnc(-c3ccccc3)o2)c2cccnc12`, 14.4%. In the case of `CS(=O)(=O)c1ccc2c(c1)c1c(n2S(=O)(=O)c2ccc(Cl)cc2)CCCC1` it was 24.4%; in that of `CN(C)C(=O)c1ccccc1-n1cnc2ccccc2c1=O`, 102%; in that of `C=C(C)C(=O)O[C@H]1C[C@@]2(C)OC(=CC2=O)[C@H](C)[C@H](O)[C@H]2OC(=O)C(=C)[C@@H]21`, 76.6%. Regarding `O=C(Nc1cc(Cl)cc(Cl)c1)Nc1nc2ccc([N+](=O)[O-])cc2s1`, the growth was 2.31% (active). With `C#C[C@]1(O)CC[C@H]2[C@@H]3CC=C4c5sc(Nc6ccc(OC)nc6)nc5CC[C@]4(C)[C@H]3CC[C@@]21C` the figure was 3.4% (active); with `CCOc1ccc2nc(NC(=O)Nc3ccccc3C)sc2c1`, 34.5%; with `CN(c1ccc(Br)cc1)S(=O)(=O)c1ccc(-c2cnc(C3CC3)o2)cc1`, 23.5%. In the case of `CCNC(=NCCCN(C)C)N/C(N)=N/c1nc2ccccc2s1` it was 94.8%; in that of `Cc1cc(Cl)cc(NS(=O)(=O)c2ccc(-c3cnc(C4CC4)o3)cc2)c1`, 25.9%. With `N/C(=N\c1nc2ccc([N+](=O)[O-])cc2s1)C(Cl)(Cl)Cl` the figure was 77%.

Consider `CS(=O)c1nccc(-c2c(-c3ccc(F)c(OCCc4ccc(F)cc4)c3)nc3sccn23)n1` (stereo not drawn), for which the growth was 9.78% (active). For `CN(c1ccc(F)cc1)S(=O)(=O)c1ccc(-c2cnc(C3CC3)o2)cc1`, the growth is 25.6%.

In the case of `Cc1cn(-c2cc(NC(=O)c3cncc(C#Cc4cnc5ccc(OCCCS(C)(=O)=O)nn45)c3)cc(C(F)(F)F)c2)cn1`, the growth was 9.79% (active).
